A number with no mark means an inactive call. The call rests on the fitted dose curve; in most records, active means well fitted curve in the direction sought with a large enough effect; inconclusive means small, poorly fitted or top-dose-only effect, or another doubt; inactive means no such curve, though single readings can be large or run the other way.
biological target: Thyrotropin receptor (Homo sapiens) (UniProt P16473); assay: qHTS Assay for Antagonists of the Thyroid Stimulating Hormone Receptor (AID 488980); conditions: TSHR-expressing cells, cAMP antagonist read-out; series mostly up to 57.5 µM; activity, negative = inhibition: at the top concentration; further: 0% is about no effect
Text: TSH is an alpha/beta heterodimeric glycoprotein hormone secreted from the anterior pituitary gland which belongs to the glycoprotein hormone family. The actions of TSH are mediated by a seven-transmembrane receptor, which upon TSH binding couples preferentially to the G-alpha (s) protein (Gs), resulting in activation of adenylate cyclase and increase in cyclic adenosine 3', 5' monophosphate (cAMP). The TSH receptor (THSR) is mainly expressed in thyroid follicular cells and regulates their growth and function. This cell based assay was conducted on a TSHR transfected HEK 293 cell line, measuring cAMP stimulation using antibody-based Homogeneous Time Resolved Fluorescence (HTRF).
Our goal is to identify small molecules that will inhibit (antagonize) the thyroid-stimulating hormone receptor (TSHR), a member of the 7 transmembrane-spanning receptor (7TMR) family of cell surface receptors. TSHR-mediated hyperthyroidism is important in thyroid pathology. The development of small molecule antagonists of TSHR may lead to therapeutic approaches for TSHR-mediated hyperthyroidism caused by constitutively activating mutations or stimulating auto-antibodies associated with Graves' disease. Graves' disease is the leading cause of hyperthyroidism and is caused by autoantibodies that stimulate TSHR (TsAbs) causing thyroid growth and unregulated overproduction of thyroid hormones and existing treatments have liabilities (agranulocytosis). In addition, TSHRs are known to be expressed in multiple extrathyroidal tissues including bone, brain, kidney, testis, fat and cells of the immune system but the role of the TSHR in these tissues is not clear. Therefore, TSHR antagonists/inverse agonists could be used as probes of extrathyroidal TSHR function. Finally, TSHR inverse agonists, which are a subclass of antagonists that inhibit agonist-independent (or basal or constitutive) TSHR signaling, could be used to inhibit TSH-independent signaling in patients with recurrent or metastatic thyroid cancer who are receiving thyroid hormone to suppress TSH.
An anti cAMP antibody contains a fluorescent cryptate tag (excitation 337 nm; emission 620 nm) and the acceptor is cAMP-d2 (excitation 620 nm; emission 665 nm). When antibody and cAMP-d2 interact and are excited by a 337 nm light, a FRET occurs resulting in emission at 665 nm. The assay is competition between cAMP-d2 and cAMP (from the cell lysate). The homogeneous protocol allows for one step dispense after stimulation that is automation friendly.
Step, Parameter, Value, Description
1, Cells, 3 uL, 2000 TSHR freshly harvested cells/well 1536 TC treated White solid bottom plate (Cells resuspended in 10 mM HEPES buffered HBSS and 70 uM RO 20-1724)
2, Compound, 23 nL, Libraries and controls
3, Compound, 1 uL, EC80 TSH (4 nM final)
5, Reagent, 2 uL, cAMP antibody diluted 1:20 in lysis buffer
6, Time, 30 minutes, Room temperature
7, Detector, HTRF settings, Viewlux

Chain of Thyrotropin receptor (Homo sapiens) (P16473 whole entry, looked up): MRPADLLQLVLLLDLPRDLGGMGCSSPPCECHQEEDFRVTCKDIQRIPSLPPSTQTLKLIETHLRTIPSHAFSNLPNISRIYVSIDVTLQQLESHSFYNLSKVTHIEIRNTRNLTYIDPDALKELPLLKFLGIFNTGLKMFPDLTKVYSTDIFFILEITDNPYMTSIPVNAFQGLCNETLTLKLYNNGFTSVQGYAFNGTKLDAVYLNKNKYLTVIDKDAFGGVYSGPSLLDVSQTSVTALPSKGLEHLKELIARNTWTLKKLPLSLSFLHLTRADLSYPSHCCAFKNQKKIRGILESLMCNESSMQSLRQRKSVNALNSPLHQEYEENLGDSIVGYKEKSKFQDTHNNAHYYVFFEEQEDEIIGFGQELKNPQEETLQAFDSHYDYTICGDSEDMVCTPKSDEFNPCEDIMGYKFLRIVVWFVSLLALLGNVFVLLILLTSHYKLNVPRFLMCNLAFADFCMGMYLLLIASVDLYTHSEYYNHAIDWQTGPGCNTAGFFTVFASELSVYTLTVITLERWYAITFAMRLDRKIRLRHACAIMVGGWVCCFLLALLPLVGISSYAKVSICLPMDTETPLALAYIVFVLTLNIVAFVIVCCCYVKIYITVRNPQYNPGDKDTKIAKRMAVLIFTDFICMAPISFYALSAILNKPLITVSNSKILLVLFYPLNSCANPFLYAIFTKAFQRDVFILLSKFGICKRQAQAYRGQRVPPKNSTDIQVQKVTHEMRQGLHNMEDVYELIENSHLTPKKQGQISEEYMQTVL

How did the “activity, negative = inhibition” value turn out when NC(N)=NCCCCN=C(N)N was run?
The value was -0.467%.

For COc1cccc2c1[C@@H]1CN(CCCCn3c(=O)[nH]c4c(sc5ncc(-c6ccccc6)nc54)c3=O)C[C@@H]1CO2, which “activity, negative = inhibition” value is on record?
Its value is -0.85%.

Which “activity, negative = inhibition” value does the source give for O=[N+]([O-])c1ccc(-c2nc(-c3ccc(F)cc3)c(-c3ccncc3)[nH]2)cc1 here?
Its value is -0.874%.

Which “activity, negative = inhibition” value does the source give for O=C1NC(c2cccc([N+](=O)[O-])c2)=CCN1c1ccccc1O here?
The value was -2.37%.

How did the “activity, negative = inhibition” value turn out when Cn1cnc2c(NCc3ccccc3)nc(NCCO)nc21 was run?
Its value is -0.0941%.

For COc1ccccc1N1CCN(CCN2C(=O)CC3(CCCC3)CC2=O)CC1, which “activity, negative = inhibition” value is on record?
The value was -0.993%.

Brc1ccc([C@H]2CN3CCSC3=N2)cc1 was tested. Which “activity, negative = inhibition” value did it give?
Its value is -1.39%.

C[N+](C)(C)CCO was tested. Which “activity, negative = inhibition” value did it give?
Its value is -2.27%.

Which “activity, negative = inhibition” value does the source give for CC(C)N(CCC(=O)c1ccc2ccccc2c1)Cc1ccccc1 here?
The value was -0.693%.

With CN(C)c1cc2c(Nc3ccc4c(cnn4Cc4ccccc4)c3)ncnc2cn1 as the compound, how does the “activity, negative = inhibition” value read?
The value was -3.1%.

With C[C@]12CCC(=O)C=C1CC[C@@H]1[C@@H]2[C@@H](O)C[C@@]2(C)[C@H]1CC[C@]2(O)C(=O)COC(=O)CCC(=O)O as the compound, how does the “activity, negative = inhibition” value read?
Its value is -0.0078%.

From PubChem BioAssay (NCATS)
